Over roughly 16,000 sequences, “rpm ratio (pull-down/input)” has its median near 0.94; the highest 2% begin near 1.7. The list comes from a sample in which the highest values are over-represented; it also holds similar and randomly drawn sequences.
Target: T1, MBP-FoxP1dN (Mus musculus, UniProt P58462 326-579)
T1 sequence: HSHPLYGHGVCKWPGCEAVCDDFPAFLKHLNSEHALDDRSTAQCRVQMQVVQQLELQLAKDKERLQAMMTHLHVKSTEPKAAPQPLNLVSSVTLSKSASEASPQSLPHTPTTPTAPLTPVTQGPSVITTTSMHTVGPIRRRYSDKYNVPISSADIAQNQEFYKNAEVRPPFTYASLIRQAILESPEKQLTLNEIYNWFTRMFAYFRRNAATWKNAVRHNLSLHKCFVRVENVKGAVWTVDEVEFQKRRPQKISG
Assay: PD-seq (MBP pull-down with sequencing); 20 mM Tris-HCl pH 7.5, 100 mM NaCl, 1.5 mM MgCl2, 0.4 uM protein, 0.1 uM dsDNA library, 30 min, room temperature, amylose pull-down; high values mean tight binding
Conditions: protein: recombinant; tags: His6-MBP; chain copies: 2; dsDNA, one strand shown
How it was run: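 A fragment of mouse FoxP3 or FoxP1 without its N-terminus, carrying a His6-MBP tag and produced in E. coli, was combined at 0.4 µM with a 0.1 µM degenerate double-stranded DNA library filled in with Klenow. The mixture sat for 30 min at room temperature in Tris pH 7.5 buffer containing NaCl and MgCl2. Protein–DNA complexes were captured on amylose resin, washed three times, and the DNA was freed with proteinase K, barcoded by PCR and sequenced on Illumina. Binding is expressed as reads-per-million enrichment of pull-down over input, with replicates pooled.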

Sequence	binding signal
GATGATTGTTCTCCCAGCTGATGAATTTTACTGGTCGAGTAAACAAATTTTCCTAATCTTTCTGTTCAAGCGCCATCTAC	0.796 RPM ratio (pull-down/input)
GATGATTGTTCTCCCAGCTGATGAATTACTGTTTTCGAGTAAACAAATTTTCCTAATCTTTCTGTTCAAGCGCCATCTAC	2.6 RPM ratio (pull-down/input)
GATGATTGTTCTCCCAGCTGATGAATTTACCCCGTCGAGTAAACAAATTTTCCTAATCTTTCTGTTCAAGCGCCATCTAC	1.07 RPM ratio (pull-down/input)
GATGATTGTTCTCCCAGCTGATGAATTATATGAGTCGAGTAAACAAATTTTCCTAATCTTTCTGTTCAAGCGCCATCTAC	0.962 RPM ratio (pull-down/input)
GATGATTGTTCTCCCAGCTGATGAATTTTGTTTGTCGAGTAAACAAATTTTCCTAATCTTTCTGTTCAAGCGCCATCTAC	2.66 RPM ratio (pull-down/input)
GATGATTGTTCTCCCAGCTGATGAATTTTATGACTCGAGTAAACAAATTTTCCTAATCTTTCTGTTCAAGCGCCATCTAC	0.916 RPM ratio (pull-down/input)
GATGATTGTTCTCCCAGCTGATGAATTGGTTGGTTCGAGTAAACAAATTTTCCTAATCTTTCTGTTCAAGCGCCATCTAC	1 RPM ratio (pull-down/input)
GATGATTGTTCTCCCAGCTGATGAATTCTTATTTTCGAGTAAACAAATTTTCCTAATCTTTCTGTTCAAGCGCCATCTAC	2.25 RPM ratio (pull-down/input)
GATGATTGTTCTCCCAGCTGATGAATTCTCTTTGTCGAGTAAACAAATTTTCCTAATCTTTCTGTTCAAGCGCCATCTAC	0.834 RPM ratio (pull-down/input)
GATGATTGTTCTCCCAGCTGATGAATTTCAGTGTTCGAGTAAACAAATTTTCCTAATCTTTCTGTTCAAGCGCCATCTAC	0.983 RPM ratio (pull-down/input)
GATGATTGTTCTCCCAGCTGATGAATTAAAAAAATCGAGTAAACAAATTTTCCTAATCTTTCTGTTCAAGCGCCATCTAC	1.04 RPM ratio (pull-down/input)
GATGATTGTTCTCCCAGCTGATGAATTTTATTTATCGAGTAAACAAATTTTCCTAATCTTTCTGTTCAAGCGCCATCTAC	2.95 RPM ratio (pull-down/input)
GATGATTGTTCTCCCAGCTGATGAATTTCTAATATCGAGTAAACAAATTTTCCTAATCTTTCTGTTCAAGCGCCATCTAC	1.09 RPM ratio (pull-down/input)
GATGATTGTTCTCCCAGCTGATGAATTATATTTGTCGAGTAAACAAATTTTCCTAATCTTTCTGTTCAAGCGCCATCTAC	2.29 RPM ratio (pull-down/input)
GATGATTGTTCTCCCAGCTGATGAATTCACCGCCTCGAGTAAACAAATTTTCCTAATCTTTCTGTTCAAGCGCCATCTAC	0.899 RPM ratio (pull-down/input)
GATGATTGTTCTCCCAGCTGATGAATTGTTTTGATCGAGTAAACAAATTTTCCTAATCTTTCTGTTCAAGCGCCATCTAC	2.01 RPM ratio (pull-down/input)
GATGATTGTTCTCCCAGCTGATGAATTAACTACCTCGAGTAAACAAATTTTCCTAATCTTTCTGTTCAAGCGCCATCTAC	0.879 RPM ratio (pull-down/input)
GATGATTGTTCTCCCAGCTGATGAATTGTGTTGATCGAGTAAACAAATTTTCCTAATCTTTCTGTTCAAGCGCCATCTAC	2.46 RPM ratio (pull-down/input)

Sequence	binding signal
GATGATTGTTCTCCCAGCTGATGAATTTCGCATTTCGAGTAAACAAATTTTCCTAATCTTTCTGTTCAAGCGCCATCTAC	1.28 RPM ratio (pull-down/input)
GATGATTGTTCTCCCAGCTGATGAATTGAGCAGATCGAGTAAACAAATTTTCCTAATCTTTCTGTTCAAGCGCCATCTAC	0.835 RPM ratio (pull-down/input)
GATGATTGTTCTCCCAGCTGATGAATTAAGATGATCGAGTAAACAAATTTTCCTAATCTTTCTGTTCAAGCGCCATCTAC	0.992 RPM ratio (pull-down/input)
GATGATTGTTCTCCCAGCTGATGAATTGCAACAATCGAGTAAACAAATTTTCCTAATCTTTCTGTTCAAGCGCCATCTAC	1.91 RPM ratio (pull-down/input)
GATGATTGTTCTCCCAGCTGATGAATTTGACGTATCGAGTAAACAAATTTTCCTAATCTTTCTGTTCAAGCGCCATCTAC	0.962 RPM ratio (pull-down/input)
GATGATTGTTCTCCCAGCTGATGAATTTGAATTATCGAGTAAACAAATTTTCCTAATCTTTCTGTTCAAGCGCCATCTAC	0.969 RPM ratio (pull-down/input)
GATGATTGTTCTCCCAGCTGATGAATTTTTGTGTTCGAGTAAACAAATTTTCCTAATCTTTCTGTTCAAGCGCCATCTAC	1.95 RPM ratio (pull-down/input)
GATGATTGTTCTCCCAGCTGATGAATTCTTTGTGTCGAGTAAACAAATTTTCCTAATCTTTCTGTTCAAGCGCCATCTAC	1.06 RPM ratio (pull-down/input)
GATGATTGTTCTCCCAGCTGATGAATTTGTTGGTTCGAGTAAACAAATTTTCCTAATCTTTCTGTTCAAGCGCCATCTAC	2.02 RPM ratio (pull-down/input)
GATGATTGTTCTCCCAGCTGATGAATTCTCTTCATCGAGTAAACAAATTTTCCTAATCTTTCTGTTCAAGCGCCATCTAC	0.886 RPM ratio (pull-down/input)
GATGATTGTTCTCCCAGCTGATGAATTGCTGTTATCGAGTAAACAAATTTTCCTAATCTTTCTGTTCAAGCGCCATCTAC	1.85 RPM ratio (pull-down/input)
GATGATTGTTCTCCCAGCTGATGAATTTTTTAGGTCGAGTAAACAAATTTTCCTAATCTTTCTGTTCAAGCGCCATCTAC	0.925 RPM ratio (pull-down/input)
GATGATTGTTCTCCCAGCTGATGAATTGGGGACCTCGAGTAAACAAATTTTCCTAATCTTTCTGTTCAAGCGCCATCTAC	0.742 RPM ratio (pull-down/input)
GATGATTGTTCTCCCAGCTGATGAATTCACCGGTTCGAGTAAACAAATTTTCCTAATCTTTCTGTTCAAGCGCCATCTAC	0.877 RPM ratio (pull-down/input)
GATGATTGTTCTCCCAGCTGATGAATTACCAGGTTCGAGTAAACAAATTTTCCTAATCTTTCTGTTCAAGCGCCATCTAC	0.873 RPM ratio (pull-down/input)
GATGATTGTTCTCCCAGCTGATGAATTGGTATTCTCGAGTAAACAAATTTTCCTAATCTTTCTGTTCAAGCGCCATCTAC	1.02 RPM ratio (pull-down/input)
GATGATTGTTCTCCCAGCTGATGAATTAACAGTTTCGAGTAAACAAATTTTCCTAATCTTTCTGTTCAAGCGCCATCTAC	1.09 RPM ratio (pull-down/input)
GATGATTGTTCTCCCAGCTGATGAATTCATAAACTCGAGTAAACAAATTTTCCTAATCTTTCTGTTCAAGCGCCATCTAC	1.07 RPM ratio (pull-down/input)
